This note sets out measurements from ChEMBL document CHEMBL3988442, “University of Dundee, Small-Polar-MMV Screening Library” (2021).

The first assay concerns the target T1, Aspartate--tRNA(Asp/Asn) ligase (Mycobacterium tuberculosis (strain ATCC 25618 / H37Rv)) (UniProt P9WFW3). Further: in the data most compounds retested in dose-response had high values.
T1 sequence (whole entry): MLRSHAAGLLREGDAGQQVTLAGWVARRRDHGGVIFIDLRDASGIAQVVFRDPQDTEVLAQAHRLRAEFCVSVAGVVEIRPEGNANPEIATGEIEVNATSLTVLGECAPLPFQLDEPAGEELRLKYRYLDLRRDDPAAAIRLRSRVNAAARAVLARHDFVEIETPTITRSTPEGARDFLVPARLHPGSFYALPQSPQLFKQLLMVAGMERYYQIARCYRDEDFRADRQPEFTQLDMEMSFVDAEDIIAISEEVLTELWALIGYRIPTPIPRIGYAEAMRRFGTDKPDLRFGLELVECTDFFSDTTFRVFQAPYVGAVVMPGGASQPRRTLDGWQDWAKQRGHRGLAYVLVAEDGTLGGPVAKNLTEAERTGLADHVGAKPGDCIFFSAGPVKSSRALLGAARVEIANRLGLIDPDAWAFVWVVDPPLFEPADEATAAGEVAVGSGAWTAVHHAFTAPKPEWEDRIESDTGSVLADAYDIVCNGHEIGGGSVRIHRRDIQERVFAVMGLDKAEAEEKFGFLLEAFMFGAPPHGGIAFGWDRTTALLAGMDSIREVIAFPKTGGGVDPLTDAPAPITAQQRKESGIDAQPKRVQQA
Nature of the assay: Assay for Asp RNA synthetase-1 from Mycobacterium tuberculosis. The format is functional. The arrangement: scale not given: direction of the effect not stated beside the values. The conditions noted are these: 30 µM.
Take `CCOc1ncccc1NC(=O)NC1CCN(S(C)(=O)=O)CC1`: the Percent Effect stood at 5.32%.

As for `O=C(NCC1CCOC1)c1cc(-c2cccc(Cl)c2)on1` (stereo not given), the Percent Effect came to 1.64%.

In the case of `COc1ccc2c(c1)CCN(CCC(=O)NC1CCCCC1)CC2`, the Percent Effect was -0.993%.

For the molecule `Cc1cnn(CC2CN(CC(=O)N(C)c3nccs3)CCO2)c1` (stereo not given), the Percent Effect was -6.72%.

For the molecule `COc1ccc2c(c1)C1(CCN(Cc3ccncc3)CC1)N(C)CC2`, the Percent Effect turned out to be 2.26%.

Consider `Cn1c(Cn2ccnc2)nnc1C1CCN(Cc2cccnc2N)CC1`, for which the Percent Effect is -2.34%.

Consider `Cn1nccc1C1CCN(CC(O)c2cccc(F)c2)CC1` (stereo not given), for which the Percent Effect was -1.6%.

Consider `c1csc(CN2Cc3nccn3CC(Cn3cncn3)C2)n1` (stereo not given), for which the Percent Effect was -2.48%.

As for `O=C(C1CCCc2[nH]ncc21)N1CCCC1` (stereo not given), the Percent Effect turned out to be 2.61%.

Regarding `COc1ccccc1Oc1ncccc1CNC(=O)[C@@H](C)NC(C)=O`, the Percent Effect came to 0.362%.

Consider `CC(C(=O)N1CCCC1)N1CCC(c2nccn2Cc2cscn2)CC1` (stereo not given), for which the Percent Effect was 1.8%.

As for `CCOCCNc1nc(C2CCCC2)nc2c1cnn2C`, the Percent Effect was determined as 5.12%.

With `COCCn1nc(C(=O)N(C)Cc2cnn(C)c2)ccc1=O`, the Percent Effect is -3.74%.

Consider `Cc1cc(C(=O)N2CCc3nnc(N)cc3C2)c(C)n1C1CC1`, for which the Percent Effect was found to be 7.93%.

Turning to `Cc1cc(CNC(=O)N2CCCN(Cc3ccccc3)CC2)no1`, the Percent Effect was -4.23%.

Take `CCS(=O)(=O)CC(=O)NC(c1ccc(F)cc1)C1CCCC1` (stereo not given): the Percent Effect was -3.77%.

Consider `CCc1ccc(C2CCCCCN2Cc2nc(CCOC)no2)o1` (stereo not given), for which the Percent Effect stood at 10.6%.

Turning to `CC(C)c1nc(C2CCCN2CCCc2nc3ccccc3o2)no1` (stereo not given), the Percent Effect is -3.53%.

For the molecule `COc1cc(C)nc(N2CCN(Cc3nccn3C)CC2)n1`, the Percent Effect was -1.39%.

For the molecule `O=C(c1ccc(Cl)cc1)N1CCCn2nnc(Cn3cccn3)c2C1`, the Percent Effect was -1.14%.

Another assay addresses Shiga toxin 2 (Escherichia coli O157:H7) (UniProt P09385+P09386). The experiment in a line: E. coli 0.157:H7 Shiga Toxin SOP - stx2 screening assay. The format is functional. Also noted: scale not given: direction of the effect not stated beside the values. The conditions noted are these: 30 µM.
As for `Cc1noc(NC(=O)c2ccc(Br)cc2)n1`, the Percent Effect was found to be 54.5%.

Turning to `c1cnc(N2CCC3(COCc4cnc(-c5cccnc5)nc43)C2)nc1` (stereo not given), the Percent Effect is -3.56%.

Turning to `CCNc1cc2c(nn1)CCN(C(=O)c1ccc(CNC(C)=O)o1)C2`, the Percent Effect is -44.4%.

For the molecule `CC1CCN(C(=O)CN(Cc2ccco2)C2CC2)CC1`, the Percent Effect was -5.22%.

Consider `CCn1cc(NC(=O)NCc2ccc(CN3CCOCC3)cc2)cn1`, for which the Percent Effect is -35.1%.

Regarding `COc1cc(CNC(=O)NCc2c(C)cc(C)[nH]c2=O)ccc1C`, the Percent Effect was -4.18%.

`CCOCC1CN(C(=O)N(C)C)Cc2nn(C)cc21` (stereo not given): the Percent Effect is -4.03%.

On to `Cc1cc(CNC(=O)C2CCCCN2C(=O)OC(C)(C)C)no1` (stereo not given), for which the Percent Effect was 10.5%.

With `CCN(CCNC(=O)c1ccccc1Br)C1CC1`, the Percent Effect stood at 9.65%.

With `Cc1cc(CNC(=O)N2CCN(c3nc(C)c(C)s3)CC2)no1`, the Percent Effect was 24%.

With `O=C(NCc1cccc2cccnc12)N1CCC(n2cncn2)CC1`, the Percent Effect stood at 8.18%.

Consider `O=C(NCCC1=CCCCC1)NCc1nnc2n1CCC2`, for which the Percent Effect was determined as 24.3%.

Regarding `O=C(Nc1cnccn1)[C@@H]1COC[C@H]2CN(C3CCCC3)C[C@H]21`, the Percent Effect was 18%.

Regarding `O=C(NCc1cccs1)C1CN(C(=O)c2cccs2)CC12CCOCC2` (stereo not given), the Percent Effect amounted to 5.39%.

With `Cc1ncsc1C(=O)N(C)CCc1ccncc1`, the Percent Effect came out at 19.9%.

Regarding `O=C(c1cc(COc2ccc3c(c2)OCO3)[nH]n1)N1CCCC1`, the Percent Effect was -23.7%.

In the case of `CCN(CC)C(=O)C(c1ccccc1)N1CCn2c(C)nnc2C1` (stereo not given), the Percent Effect came to 4.2%.

For `CC1CCN(S(=O)(=O)c2cccn(CC(=O)NC3CCCC3)c2=O)CC1`, the Percent Effect is 1.09%.

As for `c1csc(CN2CCO[C@H]3[C@H](OCCN4CCCC4)CC[C@@H]32)n1`, the Percent Effect was -36.8%.

Consider `Cc1ccc(NC2CCN(C(=O)Cc3cccc(F)c3)CC2)nn1`, for which the Percent Effect came to 11.3%.

Consider `CCOc1ncccc1NC(=O)NC1CCN(S(C)(=O)=O)CC1`, for which the Percent Effect was -16.8%.

Turning to `O=C(NCC1CCOC1)c1cc(-c2cccc(Cl)c2)on1` (stereo not given), the Percent Effect was -6.35%.

For the molecule `COc1ccc2c(c1)CCN(CCC(=O)NC1CCCCC1)CC2`, the Percent Effect was -9.64%.

In the case of `Cc1cnn(CC2CN(CC(=O)N(C)c3nccs3)CCO2)c1` (stereo not given), the Percent Effect was 11%.

`COc1ccc2c(c1)C1(CCN(Cc3ccncc3)CC1)N(C)CC2`: the Percent Effect is -1.38%.

Take `Cn1c(Cn2ccnc2)nnc1C1CCN(Cc2cccnc2N)CC1`: the Percent Effect is -12.5%.

As to `Cn1nccc1C1CCN(CC(O)c2cccc(F)c2)CC1` (stereo not given), the Percent Effect was -15.8%.

As to `c1csc(CN2Cc3nccn3CC(Cn3cncn3)C2)n1` (stereo not given), the Percent Effect was -4.98%.

For `O=C(C1CCCc2[nH]ncc21)N1CCCC1` (stereo not given), the Percent Effect is -4.59%.

For the molecule `COc1ccccc1Oc1ncccc1CNC(=O)[C@@H](C)NC(C)=O`, the Percent Effect is -19.5%.

Turning to `CC(C(=O)N1CCCC1)N1CCC(c2nccn2Cc2cscn2)CC1` (stereo not given), the Percent Effect was -3.75%.

For `CCOCCNc1nc(C2CCCC2)nc2c1cnn2C`, the Percent Effect is 1.57%.

On to `COCCn1nc(C(=O)N(C)Cc2cnn(C)c2)ccc1=O`, for which the Percent Effect came out at 9.25%.

As to `Cc1cc(C(=O)N2CCc3nnc(N)cc3C2)c(C)n1C1CC1`, the Percent Effect was -1.08%.

As for `Cc1cc(CNC(=O)N2CCCN(Cc3ccccc3)CC2)no1`, the Percent Effect is 9.91%.

As for `CCS(=O)(=O)CC(=O)NC(c1ccc(F)cc1)C1CCCC1` (stereo not given), the Percent Effect is -1.68%.

`CCc1ccc(C2CCCCCN2Cc2nc(CCOC)no2)o1` (stereo not given): the Percent Effect is -30.6%.

`CC(C)c1nc(C2CCCN2CCCc2nc3ccccc3o2)no1` (stereo not given): the Percent Effect was found to be 17.3%.

On to `COc1cc(C)nc(N2CCN(Cc3nccn3C)CC2)n1`, for which the Percent Effect was -9.36%.

`O=C(c1ccc(Cl)cc1)N1CCCn2nnc(Cn3cccn3)c2C1`: the Percent Effect is -4.47%.
